# From the supplement of paper PMC10849652
# Targets with a hit are over-represented here; the source holds about 8,800 in all. About 0.5% of all pairs of compound and target were hits. Values without a mark were called inactive.
# Key:
# Experiment in all cases: log2 fold change, soluble protein after heating vs DMSO (PISA); higher = thermal stabilisation; K562 lysate, 10 uM; active = over 0.2 and 3.5 SD of the protein, either way, in both replicates (recomputed)
# alvocidib = compound: CN1CC[C@H](c2c(O)cc(O)c3c(=O)cc(-c4ccccc4Cl)oc23)[C@H](O)C1 [alvocidib]
# In short: (§1)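 Following dounce homogenisation of K562 pellets in PBS pH 7.4 with 1 mM MgCl2, crude extract at 1 mg/mL protein was incubated for 30 min with 10 μM compound. Aliquots were then heated for 3 min over 48°C-58°C and pooled, NP-40 was added to 0.5% at 4°C, and soluble protein was recovered as the supernatant at 21,000xg for 90 min. Channel-sum-equalised TMTpro 16plex LC-MS/MS quantified this protein. Each value, from duplicates, is a log-two fold change in thermal stability relative to solvent controls.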
# Tubastatin A = compound: CN1CCc2c(c3ccccc3n2Cc2ccc(C(=O)NO)cc2)C1 [Tubastatin A]
# In short: as §1
# [1] = compound: CNC(=O)C1=CC=CC=C1NC2=NC(=NC=C2Cl)NC3=C(C=C(C=C3)N4CCOCC4)OC
# In short: as §1
# defactinib = compound: CNC(=O)c1ccc(Nc2ncc(C(F)(F)F)c(NCc3nccnc3N(C)S(C)(=O)=O)n2)cc1 [defactinib]
# In short: as §1
# [2] = compound: CNc1nc(-c2ccc3c(N)n[nH]c3c2)cc(N2C[C@@H](C(=O)NC3CCCCC3)CC[C@H]2C)n1
# In short: as §1
# encorafenib = compound: COC(=O)N[C@@H](C)CNc1nccc(-c2cn(C(C)C)nc2-c2cc(Cl)cc(NS(C)(=O)=O)c2F)n1 [encorafenib]
# In short: as §1
# [3] = compound: COC(=O)[C@H](CCSC)NC(=O)C1=C(C=C(C=C1)NC[C@H](CS)N)C2=CC=CC=C2
# In short: as §1
# alisertib = compound: COc1cc(Nc2ncc3c(n2)-c2ccc(Cl)cc2C(c2c(F)cccc2OC)=NC3)ccc1C(=O)O [alisertib]
# In short: as §1
# [4] = compound: COc1cc2nc(-c3cc(F)ccc3O)nc(N[C@@H]3CNC[C@H]3C(C)(C)O)c2cc1OC
# In short: as §1
# gefitinib = compound: COc1cc2ncnc(Nc3ccc(F)c(Cl)c3)c2cc1OCCCN1CCOCC1 [gefitinib]
# In short: as §1
# lapatinib = compound: CS(=O)(=O)CCNCc1ccc(-c2ccc3ncnc(Nc4ccc(OCc5cccc(F)c5)c(Cl)c4)c3c2)o1 [lapatinib]
# In short: as §1
# pictilisib = compound: CS(=O)(=O)N1CCN(Cc2cc3nc(-c4cccc5[nH]ncc45)nc(N4CCOCC4)c3s2)CC1 [pictilisib]
# In short: as §1
# crizotinib = compound: C[C@@H](Oc1cc(-c2cnn(C3CCNCC3)c2)cnc1N)c1c(Cl)ccc(F)c1Cl [crizotinib]
# In short: as §1
# [5] = compound: C[C@H](C1=CC=C(C=C1)C(=O)NC2=C3C=CNC3=NC=C2)N
# In short: as §1
# duvelisib = compound: C[C@H](Nc1ncnc2nc[nH]c12)c1cc2cccc(Cl)c2c(=O)n1-c1ccccc1 [duvelisib]
# In short: as §1
# gandotinib = compound: Cc1cc(Nc2cc(CN3CCOCC3)c3nc(C)c(Cc4ccc(Cl)cc4F)n3n2)n[nH]1 [gandotinib]
# In short: as §1
# tozasertib = compound: Cc1cc(Nc2cc(N3CCN(C)CC3)nc(Sc3ccc(NC(=O)C4CC4)cc3)n2)n[nH]1 [tozasertib]
# In short: as §1
# doramapimod = compound: Cc1ccc(-n2nc(C(C)(C)C)cc2NC(=O)Nc2ccc(OCCN3CCOCC3)c3ccccc23)cc1 [doramapimod]
# In short: as §1
# bafetinib = compound: Cc1ccc(NC(=O)c2ccc(CN3CC[C@H](N(C)C)C3)c(C(F)(F)F)c2)cc1Nc1nccc(-c2cncnc2)n1 [bafetinib]
# In short: as §1
# [6] = compound: Cc1cccc(CC(=O)N2CCc3c2ccc(-c2cn(C)c4ncnc(N)c24)c3F)n1
# In short: as §1
# Chain of UniProt Q9UHX1 (Q9UHX1 whole entry, looked up): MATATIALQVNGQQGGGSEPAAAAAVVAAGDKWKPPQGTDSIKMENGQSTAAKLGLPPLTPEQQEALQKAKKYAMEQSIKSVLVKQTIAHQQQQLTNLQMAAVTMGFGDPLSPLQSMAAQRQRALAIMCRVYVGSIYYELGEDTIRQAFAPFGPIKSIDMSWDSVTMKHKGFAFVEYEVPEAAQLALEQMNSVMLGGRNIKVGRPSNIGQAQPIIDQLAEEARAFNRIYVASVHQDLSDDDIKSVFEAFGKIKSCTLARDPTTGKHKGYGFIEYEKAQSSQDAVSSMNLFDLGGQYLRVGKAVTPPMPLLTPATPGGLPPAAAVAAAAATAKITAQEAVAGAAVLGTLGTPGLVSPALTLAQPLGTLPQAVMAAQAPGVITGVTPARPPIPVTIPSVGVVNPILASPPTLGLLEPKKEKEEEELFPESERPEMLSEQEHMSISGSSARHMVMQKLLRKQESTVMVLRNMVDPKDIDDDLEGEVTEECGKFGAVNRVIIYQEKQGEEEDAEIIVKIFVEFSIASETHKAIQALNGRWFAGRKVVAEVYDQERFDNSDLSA
# Chain of UniProt O00329 (O00329 whole entry, looked up): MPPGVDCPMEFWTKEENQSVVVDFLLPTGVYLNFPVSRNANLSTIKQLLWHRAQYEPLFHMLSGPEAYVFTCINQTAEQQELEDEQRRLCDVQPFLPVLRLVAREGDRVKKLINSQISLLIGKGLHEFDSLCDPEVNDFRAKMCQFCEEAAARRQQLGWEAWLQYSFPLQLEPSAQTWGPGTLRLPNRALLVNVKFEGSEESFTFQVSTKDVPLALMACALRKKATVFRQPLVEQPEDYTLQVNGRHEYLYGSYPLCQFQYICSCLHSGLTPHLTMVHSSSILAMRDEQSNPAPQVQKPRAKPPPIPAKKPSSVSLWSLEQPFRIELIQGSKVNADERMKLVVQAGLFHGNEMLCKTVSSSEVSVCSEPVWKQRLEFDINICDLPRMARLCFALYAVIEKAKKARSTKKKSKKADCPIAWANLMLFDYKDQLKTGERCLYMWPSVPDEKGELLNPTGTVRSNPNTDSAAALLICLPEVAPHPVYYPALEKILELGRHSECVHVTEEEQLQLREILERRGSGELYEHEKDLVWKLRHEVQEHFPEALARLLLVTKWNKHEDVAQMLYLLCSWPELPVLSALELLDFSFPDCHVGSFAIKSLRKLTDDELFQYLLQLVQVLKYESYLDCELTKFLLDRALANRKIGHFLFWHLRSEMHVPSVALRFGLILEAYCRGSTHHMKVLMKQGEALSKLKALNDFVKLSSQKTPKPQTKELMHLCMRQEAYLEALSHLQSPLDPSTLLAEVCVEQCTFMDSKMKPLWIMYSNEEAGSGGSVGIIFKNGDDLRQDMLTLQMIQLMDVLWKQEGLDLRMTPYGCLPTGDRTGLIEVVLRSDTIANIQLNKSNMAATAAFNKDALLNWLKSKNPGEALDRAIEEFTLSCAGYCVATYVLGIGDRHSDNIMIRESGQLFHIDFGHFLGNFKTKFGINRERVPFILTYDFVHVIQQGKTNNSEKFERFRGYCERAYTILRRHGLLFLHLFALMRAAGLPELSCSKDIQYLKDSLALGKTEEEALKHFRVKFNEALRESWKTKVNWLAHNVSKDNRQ
# Chain of UniProt Q8TD55 (Q8TD55 whole entry, looked up): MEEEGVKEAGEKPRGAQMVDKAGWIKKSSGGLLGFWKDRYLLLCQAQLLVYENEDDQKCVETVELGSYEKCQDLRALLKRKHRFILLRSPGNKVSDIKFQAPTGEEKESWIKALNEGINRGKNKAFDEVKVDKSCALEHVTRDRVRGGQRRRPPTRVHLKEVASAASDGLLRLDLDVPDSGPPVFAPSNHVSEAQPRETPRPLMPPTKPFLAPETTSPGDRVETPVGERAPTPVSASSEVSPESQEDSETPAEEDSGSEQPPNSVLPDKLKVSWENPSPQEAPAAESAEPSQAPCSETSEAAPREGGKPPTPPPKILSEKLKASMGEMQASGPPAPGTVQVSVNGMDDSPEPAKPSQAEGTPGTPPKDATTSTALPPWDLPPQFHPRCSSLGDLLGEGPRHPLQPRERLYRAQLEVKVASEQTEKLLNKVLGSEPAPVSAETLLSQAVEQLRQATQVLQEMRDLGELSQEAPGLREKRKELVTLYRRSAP
# Chain of UniProt O94906 (O94906 whole entry, looked up): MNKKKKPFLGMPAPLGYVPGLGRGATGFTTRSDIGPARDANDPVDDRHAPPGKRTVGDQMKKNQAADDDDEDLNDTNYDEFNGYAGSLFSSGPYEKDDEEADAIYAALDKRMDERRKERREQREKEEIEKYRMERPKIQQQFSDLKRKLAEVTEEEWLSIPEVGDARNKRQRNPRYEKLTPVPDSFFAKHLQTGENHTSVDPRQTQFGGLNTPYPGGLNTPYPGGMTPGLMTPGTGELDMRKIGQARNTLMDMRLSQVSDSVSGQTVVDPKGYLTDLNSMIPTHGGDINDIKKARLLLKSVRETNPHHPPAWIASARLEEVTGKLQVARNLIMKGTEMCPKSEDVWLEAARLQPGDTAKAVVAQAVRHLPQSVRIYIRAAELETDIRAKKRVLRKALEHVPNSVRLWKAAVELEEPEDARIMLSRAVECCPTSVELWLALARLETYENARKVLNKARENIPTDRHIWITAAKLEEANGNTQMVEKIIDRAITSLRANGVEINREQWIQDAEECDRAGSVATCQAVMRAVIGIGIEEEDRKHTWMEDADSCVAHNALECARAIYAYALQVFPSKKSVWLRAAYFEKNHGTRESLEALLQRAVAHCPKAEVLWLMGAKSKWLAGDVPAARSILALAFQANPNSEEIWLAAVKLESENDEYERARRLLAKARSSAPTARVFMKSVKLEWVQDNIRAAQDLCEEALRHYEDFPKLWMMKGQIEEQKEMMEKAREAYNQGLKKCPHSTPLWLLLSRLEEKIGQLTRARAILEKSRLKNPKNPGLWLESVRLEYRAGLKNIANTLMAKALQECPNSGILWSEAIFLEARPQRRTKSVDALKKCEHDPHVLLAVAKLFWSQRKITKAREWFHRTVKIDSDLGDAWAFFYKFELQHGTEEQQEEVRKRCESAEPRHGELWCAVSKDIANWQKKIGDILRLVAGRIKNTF
# Chain of UniProt P57721 (P57721 whole entry, looked up): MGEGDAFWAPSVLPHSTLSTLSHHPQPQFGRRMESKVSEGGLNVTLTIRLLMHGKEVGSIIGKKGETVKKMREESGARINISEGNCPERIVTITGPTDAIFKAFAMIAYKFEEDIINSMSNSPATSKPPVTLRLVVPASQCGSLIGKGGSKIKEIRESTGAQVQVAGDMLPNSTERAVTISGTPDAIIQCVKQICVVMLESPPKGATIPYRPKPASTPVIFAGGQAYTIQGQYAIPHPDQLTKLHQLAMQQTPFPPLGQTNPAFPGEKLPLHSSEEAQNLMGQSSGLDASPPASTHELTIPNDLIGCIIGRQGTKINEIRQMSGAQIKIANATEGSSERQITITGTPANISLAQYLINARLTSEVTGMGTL
# Chain of UniProt O60825 (O60825 whole entry, looked up): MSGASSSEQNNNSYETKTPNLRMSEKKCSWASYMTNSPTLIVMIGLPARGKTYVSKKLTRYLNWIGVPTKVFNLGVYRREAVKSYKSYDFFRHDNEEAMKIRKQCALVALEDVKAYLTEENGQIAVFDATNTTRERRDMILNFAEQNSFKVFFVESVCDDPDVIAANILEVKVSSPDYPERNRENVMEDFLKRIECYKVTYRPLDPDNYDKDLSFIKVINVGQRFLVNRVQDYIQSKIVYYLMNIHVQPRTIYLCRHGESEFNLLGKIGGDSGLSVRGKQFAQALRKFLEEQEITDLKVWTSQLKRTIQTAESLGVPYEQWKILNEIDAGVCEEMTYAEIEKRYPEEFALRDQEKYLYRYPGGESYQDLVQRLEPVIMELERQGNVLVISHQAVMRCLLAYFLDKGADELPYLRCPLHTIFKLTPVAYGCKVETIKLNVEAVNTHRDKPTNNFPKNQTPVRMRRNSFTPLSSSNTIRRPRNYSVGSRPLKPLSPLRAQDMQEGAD
# Chain of UniProt Q969Q6 (Q969Q6 whole entry, looked up): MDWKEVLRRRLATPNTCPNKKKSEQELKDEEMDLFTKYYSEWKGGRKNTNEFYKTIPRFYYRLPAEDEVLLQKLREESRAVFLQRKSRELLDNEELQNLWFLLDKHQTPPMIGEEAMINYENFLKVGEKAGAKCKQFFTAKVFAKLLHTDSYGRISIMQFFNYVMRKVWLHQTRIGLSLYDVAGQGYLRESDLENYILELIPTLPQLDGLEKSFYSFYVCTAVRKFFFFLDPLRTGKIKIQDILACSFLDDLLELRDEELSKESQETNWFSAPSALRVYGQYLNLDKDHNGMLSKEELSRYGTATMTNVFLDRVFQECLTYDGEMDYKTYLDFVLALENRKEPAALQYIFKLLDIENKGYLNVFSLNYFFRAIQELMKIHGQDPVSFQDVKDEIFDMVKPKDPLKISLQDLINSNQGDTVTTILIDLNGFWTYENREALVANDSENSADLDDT
Target,log2 fold change (alvocidib),log2 fold change (Tubastatin A),log2 fold change [1],log2 fold change (defactinib),log2 fold change [2],log2 fold change (encorafenib),log2 fold change [3],log2 fold change (alisertib),log2 fold change [4],log2 fold change (gefitinib),log2 fold change (lapatinib),log2 fold change (pictilisib),log2 fold change (crizotinib),log2 fold change [5],log2 fold change (duvelisib),log2 fold change (gandotinib),log2 fold change (tozasertib),log2 fold change (doramapimod),log2 fold change (bafetinib),log2 fold change [6]
PLEKHO2 (UniProt Q8TD55),-0.067,-0.228,0.281,-0.001,-0.106,0.007,0.054,-0.004,0,0.043,0.045,0.184,0.057,0.039,0.062,-0.018,-0.137,0.005,-0.193,0.07
PCBP2 isoform 8 (UniProt Q15366),-0.01,-0.133,0.022,0,0.079,0.053,0.108,-0.013,-0.085,-0.122,0.022,-0.013,0.001,0.013,0.04,0.029,-0.026,-0.092,0.082,0.036
PPM1H (UniProt Q9ULR3),-0.046,0.071,0.006,-0.03,0.078,-0.008,-0.028,,0.05,,0.013,0.016,0.021,-0.043,0,0.157,0.021,0.093,-0.079,0.038
PDCD10 (UniProt Q9BUL8),-0.053,-0.002,0.013,0.029,-0.005,-0.019,0.034,0.01,0.05,-0.025,-0.016,-0.014,-0.005,-0.254 (active),-0.007,0.112,0.023,-0.013,-0.033,0.031
PRKCA (UniProt P17252),0.034,-0.005,-0.027,0.032,-0.041,0.048,-0.041,-0.031,0.133,-0.038,-0.041,-0.021,-0.019,0.054,-0.057,-0.207,0.021,-0.023,-0.069,-0.079
PCLAF (UniProt Q15004),-0.005,0.041,0.017,0.014,0.056,0.005,-0.077,-0.097,,0.001,,0.015,0.024,-0.079,0.037,0.108,-0.029,0.009,-0.01,0.05
PPP2R3C (UniProt Q969Q6),-0.018,-0.145,-0.046,0.072,0.081,0.105,0.013,0.069,-0.23,0.105,0.048,-0.029,,-0.1,0.028,-0.097,0.036,,0.022,0.023
PIK3CD (UniProt O00329),-0.105,0.012,0.021,0.052,-0.047,,,-0.027,0.027,,-0.043,0.142,-0.037,0.035,0.477 (active),0.389,,0.03,-0.136,-0.016
PFKFB4 (UniProt Q16877),-0.03,-0.009,0.029,0.011,-0.027,0.02,-0.019,,-0.016,,-0.008,-0.061,-0.034,-0.027,0.011,-0.044,-0.012,0.009,-0.003,0.039
PPT2 isoform 3 (UniProt Q9UMR5),-0.051,0.014,-0.005,-0.067,0,-0.014,0.059,0.013,0.015,0.031,-0.053,-0.032,0.035,0.058,0.06,0.016,0.004,0,0.005,-0.05
PRPF6 (UniProt O94906),0.006,-0.096,0.01,0.025,-0.011,0.024,0.22 (active),0.008,0.009,-0.016,-0.008,0.009,-0.06,-0.023,-0.023,-0.08,0.023,0.064,-0.056,0.031
PCBP3 (UniProt P57721),-0.015,0.005,0.022,-0.039,0.042,-0.006,-0.023,0.019,0.015,-0.023,-0.031,-0.035,0.002,-0.067,-0.014,0.028,0.001,0.014,-0.03,0.026
PPP2R5B (UniProt Q15173),0.069,-0.012,-0.03,-0.091,-0.056,-0.017,0.288 (active),,0.046,,-0.089,-0.064,0.075,-0.017,0.021,-0.168,0.04,0.005,0.054,-0.036
PFKFB2 (UniProt O60825),0.017,-0.045,0.03,-0.02,-0.035,0.015,-0.124,0.014,0.006,0.014,0.006,0.001,0.017,-0.016,-0.015,-0.035,0.038,-0.018,-0.07,0.01
PUF60 (UniProt Q9UHX1),0.003,0.019,-0.02,-0.012,0.008,-0.013,0.019,0.005,-0.009,-0.022,0,-0.037,0.036,0.092,-0.01,-0.05,-0.017,-0.012,0.012,-0.058
PPIE (UniProt Q9UNP9),-0.131,0.025,-0.047,-0.018,0.023,-0.025,-0.041,-0.036,0.005,0.034,0.03,0,-0.02,-0.234,0.006,0.144,0.014,0.062,0.009,0.102
PPIL3 (UniProt Q9H2H8),-0.105,-0.044,0,-0.115,0.012,0.011,0.008,-0.033,0.018,-0.02,0.05,-0.062,0.079,-0.115,-0.009,0.084,-0.019,0,-0.037,0.08
